# Test results: PubChem BioAssay (EPA / NIEHS)
# Results filed as inconclusive are left out. The source holds several records for some structures; these can differ, active in one and inactive in another. Activity calls are given as the source filed them. How the source made its calls: active means hit-call score of the fitted dose curve at least 0.9, where 1 is the maximum; inconclusive means response in the unintended direction; inactive means score below 0.9.
# Tests used:
# [1] = ATG_XTT_Cytotoxicity: Cytotoxicity Assessment in the Attagene TRANS-FACTORIAL HepG2 Assay (AID 2283584);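 on AC50: XTT signal for cell number as viability in transfected HepG2 cells; cells exposed to compound for 24 h before reading; active means loss of viability signal versus DMSO baseline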
# In short: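 HepG2 cells transiently transfected with GAL4-UAS multiple reporter units, dosed 24 h; cytotoxicity read by XTT as loss of signal versus DMSO baseline.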
# [2] = TOX21_p53_BLA_p2_viability: Viability Assessment in the Tox21 HCT-116 p53 Agonism Beta-lactamase Assay, Phase 2 (AID 2283591);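 further: compound exposure lasted 16 h at 37 °C; actives lower the ATP signal meaning cytotoxicity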
# In short: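 Cytotoxicity readout: CellTiter-Glo ATP luminescence, 30 min at room temperature, after the beta-lactamase read. Cells were HCT116 exposed 16 h at 37C to compounds pin-transferred at 217-fold dilution from DMSO stocks.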
smiles,measurement,setting,value
CC(C)CC(O)Cc1ccccc1 (stereo not given),outcome,[1],inactive
same,outcome,[2],inactive
O=C(O)CC(C(=O)O)C(CC(=O)O)C(=O)O (stereo not given),outcome,[1],inactive
same,outcome,[2],inactive
Nc1ccc(N=Nc2ccccc2)c(N)n1,outcome,[1],inactive
same,outcome,[2],inactive
O=C1c2ccccc2C(=O)C1c1nc2ccccc2c(Br)c1O,outcome,[1],inactive
same,outcome,[2],inactive
CC(C)COC(=O)C=Cc1ccccc1,outcome,[1],inactive
same,outcome,[2],inactive
CCCCCCCCCCCCCCCC[N+](C)(C)CC,outcome,[1],inactive
same,AC50,[2],37.2 µM (active)
CC1OC1C1CCC2(C)OC2C1 (stereo not given),outcome,[1],inactive
same,outcome,[2],inactive
[Cl][Nd]([Cl])[Cl],outcome,[1],inactive
same,outcome,[2],inactive
Cc1cccc(N)n1,outcome,[1],inactive
same,outcome,[2],inactive
C=C[C@](C)(O)CC[C@@H]1[C@@]2(C)CCCC(C)(C)[C@@H]2CC[C@@]1(C)O,AC50,[1],119 µM (active)
same,AC50,[2],47.1 µM (active)
CC(=O)Oc1ccc(C)cc1,outcome,[1],inactive
same,outcome,[2],inactive
CC(=O)Nc1ccc2c(c1)Cc1cc(NC(C)=O)ccc1-2,outcome,[1],inactive
same,outcome,[2],inactive
CCCCCCCCCCCSCC(=O)O,outcome,[1],inactive
same,AC50,[2],62 µM (active)
O=C(O)c1cc2ccccc2nc1C(=O)O,outcome,[1],inactive
same,outcome,[2],inactive
O=C(Nc1ccccc1)c1ccccc1O,outcome,[1],inactive
same,outcome,[2],inactive
N#CCc1ccc(Cl)cc1Cl,outcome,[1],inactive
same,outcome,[2],inactive
CCC(Cc1ccccc1)(C(=O)c1ccc(N2CCOCC2)cc1)N(C)C (stereo not given),outcome,[1],inactive
same,outcome,[2],inactive
Cc1c(C)c([N+](=O)[O-])c(C(C)(C)C)c([N+](=O)[O-])c1C,outcome,[1],inactive
same,outcome,[2],inactive
Cc1cc(O)c(Cl)c(C)c1Cl,outcome,[1],inactive
same,AC50,[2],57 µM (active)
Cc1oncc1C(=O)Nc1ccc(C(F)(F)F)cc1,outcome,[1],inactive
same,outcome,[2],inactive
O=C1C=CC(=O)O1,outcome,[1],inactive
same,outcome,[2],inactive
O=c1n(CCO)c(=O)n(CCO)c(=O)n1CCO,outcome,[1],inactive
same,outcome,[2],inactive
CCOCC(=O)O,outcome,[1],inactive
same,outcome,[2],inactive
CC(=O)OCC(=O)[C@@]12N=C(C)O[C@@H]1C[C@H]1[C@@H]3CCC4=CC(=O)C=C[C@]4(C)[C@H]3[C@@H](O)C[C@@]12C,outcome,[1],inactive
same,outcome,[2],inactive
O=C1CCCN1CCO,outcome,[1],inactive
same,outcome,[2],inactive
COC(=O)c1cc(Cl)ccc1[N+](=O)[O-],outcome,[1],inactive
same,outcome,[2],inactive
OCCN(CCO)c1ccccc1,outcome,[1],inactive
same,outcome,[2],inactive
COc1cc(C)ccc1C(C)C,outcome,[1],inactive
same,outcome,[2],inactive
COCC(C)N (stereo not given),outcome,[1],inactive
same,outcome,[2],inactive
Nc1cccc(C(F)(F)F)c1,outcome,[1],inactive
same,outcome,[2],inactive
NCCCN1CCN(CCCN)CC1,outcome,[1],inactive
same,outcome,[2],inactive
Cc1ccc([N+](=O)[O-])cc1S(=O)(=O)O,outcome,[1],inactive
same,outcome,[2],inactive
C[C@]12CCC(=O)C=C1CC[C@@H]1[C@@H]2C(=O)C[C@@]2(C)[C@H]1CC[C@]2(O)C(=O)CO,outcome,[2],inactive
Cc1cccc(C(=O)O)c1,outcome,[1],inactive
same,outcome,[2],inactive
O=C(O)CCCCCCCCCC(=O)O,outcome,[2],inactive
C=CCOc1c(Br)cc(Br)cc1Br,outcome,[2],inactive
CCCOCCOCCOCCO,outcome,[1],inactive
same,outcome,[2],inactive
CC(C)=CCC/C(C)=C\C#N,outcome,[1],inactive
same,outcome,[2],inactive
CC1=CC[C@H](C(C)C)C=C1,outcome,[1],inactive
same,outcome,[2],inactive
CN1C(=O)N(C)C(O)C1O (stereo not given),outcome,[1],inactive
same,outcome,[2],inactive
O=c1cc[nH]c(=S)[nH]1,outcome,[1],inactive
same,outcome,[2],inactive
COC(=O)/C=C\C(=O)O,outcome,[2],inactive
CCCC(=O)OCc1ccccc1,outcome,[1],inactive
same,outcome,[2],inactive
SCCc1cnccn1,outcome,[2],inactive
O=C1OC(=O)c2cc(Oc3ccc4c(c3)C(=O)OC4=O)ccc21,outcome,[2],inactive
CC(C)=CCCC(C)C=O (stereo not given),outcome,[2],inactive
C=CC(=O)OCCOC(=O)C=C,outcome,[2],inactive
COc1cc(NC(=O)CC(C)=O)c(OC)cc1Cl,outcome,[1],inactive
same,AC50,[2],18.8 µM (active)
same,outcome,[2],inactive
c1ccc(-c2ccccn2)nc1,outcome,[2],inactive
C=CC(=O)OCCC(=O)O,outcome,[1],inactive
same,outcome,[2],inactive
CC(CC=O)c1ccccc1 (stereo not given),outcome,[1],inactive
same,outcome,[2],inactive
CC(=O)c1ccc[nH]1,outcome,[1],inactive
same,outcome,[2],inactive
CC/C=C\CCOC(=O)CCCCC,outcome,[1],inactive
same,outcome,[2],inactive
Cc1cc(=O)n(-c2ccccc2)n1C,outcome,[2],inactive
Nc1ccc(Cl)cc1Cl,outcome,[2],inactive
C=C(C)[C@H]1CC=C(C)CC1,outcome,[1],inactive
same,outcome,[2],inactive
Cc1cc(C)c(C)c(C)c1,outcome,[1],inactive
same,outcome,[2],inactive
O=C(/C=C/C=C/c1ccc2c(c1)OCO2)N1CCCCC1,outcome,[2],inactive
CC(C)(Oc1ccc(C2CC2(Cl)Cl)cc1)C(=O)O (stereo not given),outcome,[2],inactive
CC(=O)c1ccc2c(c1)CCCC2,outcome,[1],inactive
same,outcome,[2],inactive
O=C(c1ccccc1)c1ccc(O)c(O)c1O,outcome,[2],inactive
C[C@]12C=CC(=O)C=C1CC[C@@H]1[C@@H]2[C@@H](O)C[C@@]2(C)[C@H]1CC[C@]2(O)C(=O)CO,outcome,[2],inactive
